PfHsp40 rescue: rescue of yeast from PfHsp40 toxicity, primary screen, S. cerevisiae, ATP luminescence; S. cerevisiae expressing PfHsp40, growth rescue; growth rescue, % at 12.5 µM; 340,000 compounds, 0.68% hits; in the data active = growth rescue above about 28%, passing the limit was not always enough; inconclusive = no clear call, values can overlap the other calls;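 also: yeast W303a lacking pdr1 and pdr3 grown in galactose medium; growth measured after three days at 30 °C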
BoNT A protease: BoNT/A light chain protease inhibitors, primary screen, biochemical, flow cytometry, MLPCN library; Botulinum neurotoxin type A light chain protease (Clostridium botulinum A str. ATCC 3502); multiplex microsphere protease substrate cleavage; inhibition, % at 10 µM; 360,000 compounds, 0.17% hits
Anthrax LF prot: Bacillus anthracis LF protease inhibitors, primary screen, biochemical, multiplex microsphere, MLPCN library. Lethal factor (Bacillus anthracis), P15917. multiplex microsphere protease cleavage assay. inhibition, % at 10 µM. 360,000 compounds, 0.12% hits
Target sequence (P15917 whole entry, looked up): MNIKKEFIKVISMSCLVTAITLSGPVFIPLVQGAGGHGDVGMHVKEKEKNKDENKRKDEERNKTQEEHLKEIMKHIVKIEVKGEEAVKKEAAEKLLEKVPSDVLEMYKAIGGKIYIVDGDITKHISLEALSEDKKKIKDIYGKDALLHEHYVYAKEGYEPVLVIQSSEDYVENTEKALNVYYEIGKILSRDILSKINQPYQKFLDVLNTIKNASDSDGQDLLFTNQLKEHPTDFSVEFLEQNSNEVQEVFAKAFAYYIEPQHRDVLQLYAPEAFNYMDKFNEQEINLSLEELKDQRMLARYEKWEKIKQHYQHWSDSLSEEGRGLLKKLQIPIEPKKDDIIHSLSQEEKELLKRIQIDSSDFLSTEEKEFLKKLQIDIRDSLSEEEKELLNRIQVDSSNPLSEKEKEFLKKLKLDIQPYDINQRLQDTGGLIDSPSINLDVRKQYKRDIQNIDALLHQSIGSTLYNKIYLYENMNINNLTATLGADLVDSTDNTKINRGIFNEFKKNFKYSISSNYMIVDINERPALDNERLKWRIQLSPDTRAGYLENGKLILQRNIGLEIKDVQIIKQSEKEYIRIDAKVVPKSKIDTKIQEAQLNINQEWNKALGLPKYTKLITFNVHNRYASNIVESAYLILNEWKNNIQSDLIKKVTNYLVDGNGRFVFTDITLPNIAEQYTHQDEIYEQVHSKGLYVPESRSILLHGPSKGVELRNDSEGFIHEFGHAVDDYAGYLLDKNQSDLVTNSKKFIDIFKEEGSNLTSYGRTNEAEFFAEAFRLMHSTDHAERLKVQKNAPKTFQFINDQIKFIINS
Autofluor counter: flagged as autofluorescent in microsphere protease counterscreen. compound autofluorescence counterscreen, microsphere flow cytometry; active compounds read high. fluorescence intensity (concentration not given with the values). 360,000 compounds, 3.1% hits. AID 624483; in the data active = fluorescence intensity above about 16000; inconclusive = no clear call, values can overlap the other calls
MazEF act: activators of E. coli MazEF toxin-antitoxin RNase, primary screen, biochemical, fluorescence, uHTS | Endoribonuclease toxin MazF (Escherichia coli (strain K12)), P0AE70 | FAM/BHQ RNA-DNA oligo cleavage fluorescence, 5 h | activation, % at 20 µM | 350,000 compounds, 0.32% hits | AID 504720, 2011; in the data active = activation above about 50%
BoNT-F LC inh: BoNT/F light chain protease inhibitors, primary screen, biochemical, flow cytometry, MLPCN library; Botulinum neurotoxin type F light chain protease (Clostridium botulinum); 360,000 compounds, 0.22% hits; AID 588497, 2011; Multiplex microsphere protease cleavage assay; inhibition, % at 10 µM; in the data active = inhibition above about 35%, passing the limit was not always enough; inconclusive = no clear call, values can overlap the other calls
Each line names hits and unclear results; the compound was inactive in the other large screens. The list is not random: actives were taken first. Their share in the collection is about 4.3%. Rule as the data show it, unless noted: active = inhibition above about 30%; inconclusive = no clear call, values can overlap the other calls; inactive = below that.

COc1ccccc1OC(C)c1nnc(SCC(=O)Nc2c(C)n(C)n(-c3ccccc3)c2=O)n1-c1ccccc1 (stereo unspecified)	Autofluor counter 21279
Clc1ccc(Cc2nc(-c3cccnc3)no2)cc1	Autofluor counter 21733
O=C(COC(=O)CCN1C(=O)/C(=C\C=C\c2ccccc2)SC1=S)Nc1cc(F)ccc1F	BoNT A protease 42
O=C(OCC#CCSc1nc2ccccc2s1)c1ccco1	Autofluor counter 19554
CC(C)(C)c1ccccc1OCC(=O)NCCC(=O)O	Autofluor counter 24308
COc1ccc(-c2ccc(=O)[nH]n2)cc1	Autofluor counter 20511
CCCc1ccc(C(C)NC(=S)NC2CCCCC2)cc1 (stereo unspecified)	PfHsp40 rescue 159.4
CCc1ccc(NC(=S)N(CCC(C)C)C2CCN(C(C)=O)CC2)cc1	none (no result: PfHsp40 rescue)
COCCOC(=O)C1=C(C)Nc2ncnn2C1c1ccccc1 (stereo unspecified)	none
CCN(CC)S(=O)(=O)c1cccc(NC(=O)COC(=O)c2ccc(Br)o2)c1	none
Cc1cccc(C)c1NC(=O)C1CCCN1S(=O)(=O)c1ccc2c(c1)n(C)c(=O)c(=O)n2C (stereo unspecified)	none
CN1CCN(C(=O)c2ccc(COc3ccc(Cl)cc3Cl)cc2)CC1	none
COC(=O)c1cc(-c2ccc(NC(C)=O)cc2)nc2ccccc12	none
CC(O)(CS(=O)(=O)Cc1ccccc1)C(=O)Nc1cccc(C(F)(F)F)c1 (stereo unspecified)	Autofluor counter 20560
CCCCCCCCCCCC(=O)NC(C(=O)O)C(O)c1ccccc1 (stereo unspecified)	PfHsp40 rescue 59
CC(C)NC(=S)N/N=C1\CCCCC1C1CCCCC1 (stereo unspecified)	BoNT A protease inconclusive, Autofluor counter 22179
CC(=O)Nc1ccc(NC(=O)CSc2nccn2Cc2ccccc2)cc1	Autofluor counter 20023
COc1cccc(CNC(=O)COC(=O)c2ccc(-c3ccc(O)cc3)cc2)c1	none (no result: PfHsp40 rescue)
O=C(N/N=C/c1c(O)n(Cc2ccc(F)cc2)c(=O)[nH]c1=O)c1ccccc1O	PfHsp40 rescue 55
Cc1ccc(-n2c(=O)c3sccc3n(Cc3cc(=O)n4cc(Cl)ccc4n3)c2=O)cc1F	none
Cc1cc(N2C(=O)C(O)=C(C(=O)c3cc4ccccc4o3)C2c2cccs2)no1 (stereo unspecified)	none
Cc1cccc(C)c1NC(=O)Cn1c(=O)n(CCC(=O)NCc2ccco2)c(=O)c2sccc21	Autofluor counter 20666
CCNC(=O)c1oc2c(c1C)C(=O)CC(C)(C)C2	Autofluor counter 20892
O=C(NC(=O)c1ccc(F)cc1)Nc1nc(-c2cccs2)cc(C(F)(F)F)n1	MazEF act 94
O=C(NCc1ccccc1)C(c1cccs1)N(C(=O)c1csnn1)C1CC1 (stereo unspecified)	Autofluor counter 21285
Cn1c2ccc(Cl)cc2c2nc3ccccc3nc21	BoNT A protease 40
Cc1nc(-c2c(C(F)(F)F)noc2-c2ccc(O)cc2O)cs1	BoNT A protease inconclusive, Autofluor counter 17928
Cc1ccc(S(=O)(=O)Nc2ccc(O)c3ncccc23)cc1	PfHsp40 rescue 188
CN(C)c1ccc(N=Cc2ccco2)cc1	Autofluor counter 20149
CCOC(=O)c1oc2ccccc2c1COC(=O)CNC(=O)c1cccc(C)c1	none
Cc1cc(C)n2c(Nc3c(C)cccc3C)c(CC(C)C)nc2n1	none (no result: PfHsp40 rescue, MazEF act)
CCN(Cc1ccccc1)C(=O)Cn1c(=O)n(CC(=O)NCc2ccco2)c(=O)c2sccc21	Autofluor counter 21886
O=C(CSc1nc2cc(Cl)c(Cl)cc2[nH]1)c1ccc2c(c1)OCO2	MazEF act 51
Cc1ccc(NS(=O)(=O)c2ccc(N3C(=O)CCC3=O)cc2)cc1	Autofluor counter 18928
C=CCn1cc(/C=C2\SC(N3CCOCC3)=NC2=O)c2ccccc21	none (no result: PfHsp40 rescue, BoNT A protease, Anthrax LF prot, Autofluor counter, BoNT-F LC inh)
O=C(O)C1=NN(c2ccccc2)C(=O)C1	none
CC(=O)Nc1ccc(C(=O)OCC(=O)NCc2cccs2)cc1	none
